The record followed here is paper PMC7862700, “An all-to-all approach to the identification of sequence-specific readers for epigenetic DNA modifications on cytosine”.

Assay in all cases: DAPPL (digital affinity profiling via proximity ligation, sequencing); 10 mM Tris-HCl pH 7.5, 50 mM NaCl, 1 mM DTT, 4% glycerol, room temperature, 30 min; GST-TFs on glutathione beads, 16-mer random dsDNA library, 0.1% formaldehyde crosslink after washing; high values mean tight binding
What all share (conditions): protein: recombinant; tags: N-terminal GST; dsDNA, one strand shown

In one assay the target is T1, ELK1 (Homo sapiens, UniProt P19419 1-428).
T1 sequence: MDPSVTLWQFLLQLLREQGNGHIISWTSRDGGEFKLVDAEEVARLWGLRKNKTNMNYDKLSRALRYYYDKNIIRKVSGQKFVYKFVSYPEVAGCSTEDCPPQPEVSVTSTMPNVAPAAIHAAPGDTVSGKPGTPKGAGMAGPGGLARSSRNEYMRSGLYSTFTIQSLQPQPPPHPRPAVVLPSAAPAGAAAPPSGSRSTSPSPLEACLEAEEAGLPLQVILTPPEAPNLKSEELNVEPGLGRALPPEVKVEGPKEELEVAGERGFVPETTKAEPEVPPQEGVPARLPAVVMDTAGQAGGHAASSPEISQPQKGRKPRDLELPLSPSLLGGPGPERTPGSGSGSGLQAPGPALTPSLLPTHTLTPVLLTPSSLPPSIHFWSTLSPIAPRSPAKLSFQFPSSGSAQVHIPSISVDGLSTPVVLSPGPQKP
The procedure, abridged:
(§1)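 A tag-only sample was pooled with DNA-barcoded human transcription factors that had been expressed in yeast as GST fusions and captured on glutathione beads. The pools were incubated for 30 min at room temperature with 200 nmole of a random double-stranded 16-mer DNA library in Tris/NaCl/DTT/glycerol buffer, then washed, crosslinked with 0.1% formaldehyde, proximity-ligated (BsaI/T4 ligase, 1 h, 37 °C), PCR-amplified and sequenced on an Illumina NextSeq500. Binding signal is each hexamer's read frequency for a factor divided by its frequency for the tag-only sample.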

Another assay deals with T2, ERG (Homo sapiens, UniProt P11308 1-479).
T2 sequence: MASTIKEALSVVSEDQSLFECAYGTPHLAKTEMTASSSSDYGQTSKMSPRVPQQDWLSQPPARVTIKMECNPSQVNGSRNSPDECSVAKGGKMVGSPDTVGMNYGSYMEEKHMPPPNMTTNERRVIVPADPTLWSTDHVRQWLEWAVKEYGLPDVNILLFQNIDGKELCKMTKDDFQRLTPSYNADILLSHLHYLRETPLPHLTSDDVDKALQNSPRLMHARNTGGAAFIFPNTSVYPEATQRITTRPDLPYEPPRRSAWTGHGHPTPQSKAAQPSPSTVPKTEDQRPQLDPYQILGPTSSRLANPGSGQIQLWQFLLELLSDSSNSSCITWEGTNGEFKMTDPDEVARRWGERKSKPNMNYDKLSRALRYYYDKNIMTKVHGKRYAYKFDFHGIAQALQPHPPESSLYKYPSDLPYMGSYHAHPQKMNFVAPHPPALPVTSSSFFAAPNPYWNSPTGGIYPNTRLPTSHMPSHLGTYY
The procedure, abridged: as §1

The next assay concerns the target ELF1 (Homo sapiens, UniProt P32519 1-619). Put shortly: as §1
The target in the next assay is T3, EHF (Homo sapiens, UniProt Q9NZC4 1-300).
T3 sequence: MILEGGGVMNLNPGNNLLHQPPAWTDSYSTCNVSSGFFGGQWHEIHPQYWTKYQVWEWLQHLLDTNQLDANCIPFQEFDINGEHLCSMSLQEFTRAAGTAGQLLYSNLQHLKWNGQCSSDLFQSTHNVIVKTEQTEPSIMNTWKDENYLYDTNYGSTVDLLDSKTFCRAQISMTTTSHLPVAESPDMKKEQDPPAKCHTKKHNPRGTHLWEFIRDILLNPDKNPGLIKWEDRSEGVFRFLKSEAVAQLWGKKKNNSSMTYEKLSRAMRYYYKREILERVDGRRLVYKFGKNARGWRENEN
Put shortly:
as §1

The target in a further assay is SPIB (Homo sapiens, UniProt Q01892 1-262). Put shortly: as §1
Chain of SPIB (Q01892 whole entry): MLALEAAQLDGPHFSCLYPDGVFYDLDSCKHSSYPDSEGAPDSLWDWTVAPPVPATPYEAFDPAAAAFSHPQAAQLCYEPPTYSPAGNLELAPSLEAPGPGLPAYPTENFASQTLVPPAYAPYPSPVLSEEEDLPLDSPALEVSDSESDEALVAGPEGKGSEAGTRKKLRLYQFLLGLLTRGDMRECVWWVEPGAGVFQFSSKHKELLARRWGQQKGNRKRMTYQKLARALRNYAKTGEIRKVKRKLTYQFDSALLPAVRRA
The next assay addresses ETV5 (Homo sapiens, UniProt P41161 1-510). Put shortly:
as §1

A further assay deals with T4, SPIC (Homo sapiens, UniProt Q8N5J4 1-248).
T4 sequence: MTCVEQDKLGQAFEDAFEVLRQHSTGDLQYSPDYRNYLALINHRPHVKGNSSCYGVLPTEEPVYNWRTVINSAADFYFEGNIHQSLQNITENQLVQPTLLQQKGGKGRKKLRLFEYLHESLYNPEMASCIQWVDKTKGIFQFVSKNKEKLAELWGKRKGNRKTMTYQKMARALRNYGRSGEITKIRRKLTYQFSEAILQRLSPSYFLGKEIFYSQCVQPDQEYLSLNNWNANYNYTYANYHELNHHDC
Put shortly:
as §1

The next assay addresses T5, ELK4 (Homo sapiens, UniProt P28324-2 1-405).
T5 sequence: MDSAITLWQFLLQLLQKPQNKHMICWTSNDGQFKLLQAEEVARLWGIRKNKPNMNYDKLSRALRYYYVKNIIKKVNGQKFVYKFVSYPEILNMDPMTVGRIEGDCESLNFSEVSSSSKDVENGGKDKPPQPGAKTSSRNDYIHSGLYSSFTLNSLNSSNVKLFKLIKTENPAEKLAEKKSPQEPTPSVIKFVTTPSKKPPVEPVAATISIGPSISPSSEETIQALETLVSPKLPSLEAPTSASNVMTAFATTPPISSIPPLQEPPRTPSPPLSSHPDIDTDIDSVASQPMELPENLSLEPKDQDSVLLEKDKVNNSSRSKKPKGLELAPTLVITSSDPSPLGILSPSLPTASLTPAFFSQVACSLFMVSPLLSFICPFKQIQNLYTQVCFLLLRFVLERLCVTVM
Put shortly:
as §1

Another assay deals with T6, ELF3 (Homo sapiens, UniProt P78545 1-371).
T6 sequence: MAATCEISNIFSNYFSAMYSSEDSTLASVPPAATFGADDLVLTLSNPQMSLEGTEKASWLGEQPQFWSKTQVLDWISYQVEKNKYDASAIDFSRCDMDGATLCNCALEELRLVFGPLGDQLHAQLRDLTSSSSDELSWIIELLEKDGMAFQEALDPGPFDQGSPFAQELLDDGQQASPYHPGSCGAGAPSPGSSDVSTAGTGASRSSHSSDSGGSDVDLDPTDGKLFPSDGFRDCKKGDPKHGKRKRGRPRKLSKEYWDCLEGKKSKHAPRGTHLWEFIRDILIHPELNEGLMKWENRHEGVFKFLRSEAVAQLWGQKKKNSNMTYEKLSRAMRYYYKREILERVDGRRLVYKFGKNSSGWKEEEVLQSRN
Put shortly:
as §1

In another assay the target is ETV1 (Homo sapiens, UniProt P50549 1-477). Put shortly: as §1
Chain of ETV1 (P50549 whole entry): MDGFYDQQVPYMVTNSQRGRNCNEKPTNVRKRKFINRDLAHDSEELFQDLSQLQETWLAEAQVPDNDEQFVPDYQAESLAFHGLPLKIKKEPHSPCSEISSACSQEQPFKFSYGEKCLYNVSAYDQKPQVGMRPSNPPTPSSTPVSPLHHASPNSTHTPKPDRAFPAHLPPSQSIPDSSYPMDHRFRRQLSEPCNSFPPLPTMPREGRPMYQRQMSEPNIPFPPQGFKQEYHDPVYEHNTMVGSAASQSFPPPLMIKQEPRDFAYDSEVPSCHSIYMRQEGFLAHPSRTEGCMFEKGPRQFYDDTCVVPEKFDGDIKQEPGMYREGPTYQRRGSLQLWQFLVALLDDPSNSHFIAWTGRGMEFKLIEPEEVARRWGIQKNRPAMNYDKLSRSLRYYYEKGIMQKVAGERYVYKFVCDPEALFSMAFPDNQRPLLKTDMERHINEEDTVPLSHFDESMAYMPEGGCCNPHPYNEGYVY
A further assay has as its target T7, ERF (Homo sapiens, UniProt P50548 1-548).
T7 sequence: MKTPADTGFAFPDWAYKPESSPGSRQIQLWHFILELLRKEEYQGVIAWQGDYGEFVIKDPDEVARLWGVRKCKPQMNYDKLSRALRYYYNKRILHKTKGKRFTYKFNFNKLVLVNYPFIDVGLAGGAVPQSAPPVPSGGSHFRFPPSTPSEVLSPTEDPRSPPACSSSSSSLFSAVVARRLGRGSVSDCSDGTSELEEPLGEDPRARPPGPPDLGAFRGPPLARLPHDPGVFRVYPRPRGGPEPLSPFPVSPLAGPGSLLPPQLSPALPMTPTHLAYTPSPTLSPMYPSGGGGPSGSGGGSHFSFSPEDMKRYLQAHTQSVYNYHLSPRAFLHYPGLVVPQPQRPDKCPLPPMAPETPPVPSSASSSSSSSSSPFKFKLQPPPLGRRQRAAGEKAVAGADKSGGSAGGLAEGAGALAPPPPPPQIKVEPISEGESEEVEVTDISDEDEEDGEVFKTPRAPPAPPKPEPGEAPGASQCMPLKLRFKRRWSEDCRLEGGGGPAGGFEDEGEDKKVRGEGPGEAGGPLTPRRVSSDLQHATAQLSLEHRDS
Put shortly:
as §1

The target of another assay is T8, ETV3L (Homo sapiens, UniProt Q6ZN32 1-361).
T8 sequence: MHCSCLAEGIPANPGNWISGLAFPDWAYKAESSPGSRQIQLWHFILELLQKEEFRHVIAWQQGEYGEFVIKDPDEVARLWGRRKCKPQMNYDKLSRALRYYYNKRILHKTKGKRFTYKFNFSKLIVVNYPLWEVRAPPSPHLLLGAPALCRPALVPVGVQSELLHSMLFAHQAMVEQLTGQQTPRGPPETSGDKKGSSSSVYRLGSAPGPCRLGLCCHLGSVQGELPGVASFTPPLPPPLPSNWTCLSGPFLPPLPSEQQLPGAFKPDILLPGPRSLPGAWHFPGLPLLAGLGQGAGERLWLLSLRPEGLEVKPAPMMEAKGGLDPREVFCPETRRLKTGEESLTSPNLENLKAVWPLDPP
The procedure, abridged:
as §1

For the next assay, the target named is T9, ETS2 (Homo sapiens, UniProt P15036 1-469).
T9 sequence: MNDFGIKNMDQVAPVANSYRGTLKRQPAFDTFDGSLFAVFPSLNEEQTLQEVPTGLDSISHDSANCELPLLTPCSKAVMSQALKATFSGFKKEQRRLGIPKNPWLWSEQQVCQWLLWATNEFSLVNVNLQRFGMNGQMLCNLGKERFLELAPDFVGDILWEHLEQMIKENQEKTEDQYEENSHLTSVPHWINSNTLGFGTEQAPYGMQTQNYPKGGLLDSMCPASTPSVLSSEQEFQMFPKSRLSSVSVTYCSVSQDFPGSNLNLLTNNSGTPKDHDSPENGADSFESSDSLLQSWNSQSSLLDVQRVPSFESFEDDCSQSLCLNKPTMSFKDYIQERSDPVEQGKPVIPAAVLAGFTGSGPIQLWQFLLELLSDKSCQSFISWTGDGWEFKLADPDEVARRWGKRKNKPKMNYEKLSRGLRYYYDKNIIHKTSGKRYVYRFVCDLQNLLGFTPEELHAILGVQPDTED
Put shortly:
as §1

Another assay deals with T10, SPDEF (Homo sapiens, UniProt O95238 1-335).
T10 sequence: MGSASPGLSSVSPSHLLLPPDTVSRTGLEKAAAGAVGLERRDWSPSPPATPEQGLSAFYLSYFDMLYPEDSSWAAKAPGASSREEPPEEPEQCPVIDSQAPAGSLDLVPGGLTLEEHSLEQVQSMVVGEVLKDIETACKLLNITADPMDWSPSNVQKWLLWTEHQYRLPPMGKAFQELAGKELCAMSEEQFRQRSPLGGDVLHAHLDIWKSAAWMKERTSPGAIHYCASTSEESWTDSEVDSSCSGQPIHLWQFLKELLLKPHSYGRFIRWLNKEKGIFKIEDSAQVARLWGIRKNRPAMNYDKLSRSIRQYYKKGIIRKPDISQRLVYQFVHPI
Put shortly:
as §1

The next assay deals with T11, ETV7 (Homo sapiens, UniProt Q9Y603 1-341).
T11 sequence: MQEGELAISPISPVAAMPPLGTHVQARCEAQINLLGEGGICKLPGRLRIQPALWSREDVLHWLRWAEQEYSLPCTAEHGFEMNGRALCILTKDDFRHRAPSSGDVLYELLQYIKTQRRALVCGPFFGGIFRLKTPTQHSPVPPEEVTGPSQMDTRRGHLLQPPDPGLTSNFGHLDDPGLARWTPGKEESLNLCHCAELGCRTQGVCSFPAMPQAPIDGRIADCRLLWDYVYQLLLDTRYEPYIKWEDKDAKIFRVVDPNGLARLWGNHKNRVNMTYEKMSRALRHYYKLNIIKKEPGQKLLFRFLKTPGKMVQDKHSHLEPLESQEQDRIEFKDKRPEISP
Put shortly:
as §1

A further assay addresses T12, ETV3 (Homo sapiens, UniProt P41162-2 1-143).
T12 sequence: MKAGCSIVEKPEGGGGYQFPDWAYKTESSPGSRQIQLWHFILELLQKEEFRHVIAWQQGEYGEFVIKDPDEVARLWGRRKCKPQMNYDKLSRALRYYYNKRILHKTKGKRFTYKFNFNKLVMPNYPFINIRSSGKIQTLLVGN
The procedure, abridged:
as §1

In another assay the target is ETV6 (Homo sapiens, UniProt P41212 1-452). The procedure, abridged:
as §1

Chain of ETV5 (P41161 whole entry): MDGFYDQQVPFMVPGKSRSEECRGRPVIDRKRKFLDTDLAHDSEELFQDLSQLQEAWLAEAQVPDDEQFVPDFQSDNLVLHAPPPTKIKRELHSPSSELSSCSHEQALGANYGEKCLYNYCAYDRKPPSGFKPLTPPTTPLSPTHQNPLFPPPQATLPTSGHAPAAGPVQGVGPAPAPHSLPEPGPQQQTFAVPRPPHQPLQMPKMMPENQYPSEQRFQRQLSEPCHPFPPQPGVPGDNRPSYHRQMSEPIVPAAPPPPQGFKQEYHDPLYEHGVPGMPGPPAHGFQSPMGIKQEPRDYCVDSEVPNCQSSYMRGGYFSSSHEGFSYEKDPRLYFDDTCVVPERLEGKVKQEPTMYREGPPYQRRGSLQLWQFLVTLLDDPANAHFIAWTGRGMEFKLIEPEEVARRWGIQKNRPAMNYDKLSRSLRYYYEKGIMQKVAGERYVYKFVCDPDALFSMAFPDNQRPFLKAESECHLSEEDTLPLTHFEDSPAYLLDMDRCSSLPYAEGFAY
Chain of ETV6 (P41212 whole entry): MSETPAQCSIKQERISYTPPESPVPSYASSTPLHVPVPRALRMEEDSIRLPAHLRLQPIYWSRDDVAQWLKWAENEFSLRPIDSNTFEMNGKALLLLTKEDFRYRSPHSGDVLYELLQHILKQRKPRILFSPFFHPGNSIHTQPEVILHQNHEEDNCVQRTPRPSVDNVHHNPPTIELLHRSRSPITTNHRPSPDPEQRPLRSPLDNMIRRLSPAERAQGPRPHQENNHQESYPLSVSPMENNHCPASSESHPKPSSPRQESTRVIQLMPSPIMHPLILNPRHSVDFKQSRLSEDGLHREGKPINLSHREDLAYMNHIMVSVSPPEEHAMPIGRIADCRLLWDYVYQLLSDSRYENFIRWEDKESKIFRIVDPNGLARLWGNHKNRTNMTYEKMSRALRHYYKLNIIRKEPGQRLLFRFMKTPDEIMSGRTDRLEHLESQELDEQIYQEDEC
Chain of ELF1 (P32519 whole entry): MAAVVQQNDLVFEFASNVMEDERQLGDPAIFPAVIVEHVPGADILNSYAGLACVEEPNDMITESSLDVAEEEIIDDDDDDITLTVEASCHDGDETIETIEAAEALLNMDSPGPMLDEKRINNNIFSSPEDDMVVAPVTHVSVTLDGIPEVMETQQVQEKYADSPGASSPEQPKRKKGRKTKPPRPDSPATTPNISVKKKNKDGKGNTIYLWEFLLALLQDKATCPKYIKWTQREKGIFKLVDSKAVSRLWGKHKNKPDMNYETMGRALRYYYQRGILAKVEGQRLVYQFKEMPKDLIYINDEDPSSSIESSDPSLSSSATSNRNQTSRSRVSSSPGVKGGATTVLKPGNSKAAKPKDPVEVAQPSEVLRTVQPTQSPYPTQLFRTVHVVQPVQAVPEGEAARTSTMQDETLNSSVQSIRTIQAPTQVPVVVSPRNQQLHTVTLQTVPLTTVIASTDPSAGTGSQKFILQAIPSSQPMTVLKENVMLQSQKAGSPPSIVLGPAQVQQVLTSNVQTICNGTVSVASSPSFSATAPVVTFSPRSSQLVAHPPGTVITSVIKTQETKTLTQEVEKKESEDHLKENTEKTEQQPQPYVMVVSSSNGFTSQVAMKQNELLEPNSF

Regarding GGCTAT, the binding signal with ELK1 was 1.06 fold enrichment (6-mer frequency, TF over GST control); in the assay with ERG, 1.07 fold enrichment (6-mer frequency, TF over GST control); with ELF1, 1.02 fold enrichment (6-mer frequency, TF over GST control); in the assay with EHF, 1.12 fold enrichment (6-mer frequency, TF over GST control); with SPIB, 1.02 fold enrichment (6-mer frequency, TF over GST control); in the assay with ETV5, 1 fold enrichment (6-mer frequency, TF over GST control). Besides, the binding signal with SPIC was 1.03 fold enrichment (6-mer frequency, TF over GST control); in the assay with ELK4 it was 1.15 fold enrichment (6-mer frequency, TF over GST control); in the assay with ELF3 it was 1.01 fold enrichment (6-mer frequency, TF over GST control); in the assay with ETV1, 1.07 fold enrichment (6-mer frequency, TF over GST control); with ERF it was 1.06 fold enrichment (6-mer frequency, TF over GST control); in the assay with ETV3L it was 1.07 fold enrichment (6-mer frequency, TF over GST control). The binding signal is 1.02 fold enrichment (6-mer frequency, TF over GST control) in the assay with ETS2; 1.05 fold enrichment (6-mer frequency, TF over GST control) in the assay with SPDEF; 1.12 fold enrichment (6-mer frequency, TF over GST control) with ETV7; 1.06 fold enrichment (6-mer frequency, TF over GST control) with ETV3; 1.03 fold enrichment (6-mer frequency, TF over GST control) with ETV6.
